# Screens: PubChem BioAssay, National Center for Advancing Translational Sciences (NCATS)
# SW480 rereplic = A quantitative high throughput screen for small molecules that induce DNA re-replication in SW480 colon adenocarcinoma cells; AID 624297, 2012; Potency, µM (titrated, usually from 46.1 µM), actives largely listed as activators; 340,000 tested, 1.8% active; SW480 DNA re-replication, Hoechst DNA content imaging, 48 h; further: nearly all actives have a fitted effect of over 55% in size
#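 Hoechst fluorescence of nuclei (405 nm excitation, 500-530 nm emission) measured by plate-scanning imager after 48 hr compound exposure at 37 C; re-replication scored as increased number of nuclei with elevated intensity.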
# KB-V1 MDR tox = qHTS assay for MDR1-selective chemotherapeutics: Primary screen using the drug-selected MDR subline cells KB-V1; KB-V1 MDR cells viability, CellTiter-Glo, 72 h; Potency, µM (titrated, usually from 46.1 µM), most hits filed as cytotoxic; 400,000 tested, 3.4% active; further: nearly all actives have a fitted effect of over 60% in size
#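 qHTS viability screen in drug-selected KB-V1 MDR cells: 72 h compound treatment at 37 degrees C, ATP luminescence end point.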
# MCF10A rerep = A quantitative high throughput screen for small molecules that induce DNA re-replication in MCF 10a normal breast cells. Potency, µM (doses to about 46.1 µM), actives largely listed as activators. 350,000 tested, 2.9% active. MCF 10A DNA re-replication, Hoechst nuclear intensity, 48 h; further: nearly all actives have a fitted effect of over 50% in size
# KB-3-1 tox = qHTS assay for MDR1-selective chemotherapeutics: Primary screen using the parental adenocarcinoma cell KB-3-1; KB-3-1 viability, CellTiter-Glo ATP luminescence, 72 h; Potency, µM (top dose mostly 46.1 µM), hits mostly cytotoxic; 400,000 tested, 1.4% active; AID 1347075, 2019; further: nearly all actives have a fitted effect of over 60% in size
#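 Parental KB-3-1 adenocarcinoma cells in phenol-red-free DMEM with 10% FBS were pin-treated with compounds at several concentrations, incubated 72 h at 37 °C, and viability read by CellTiter-Glo luminescence; concentration-effect curves were fitted after normalization.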
# PINK1 expr mod = A Quantitative High throughput Screen to Identify Chemical Modulators of PINK1 Expression; PINK1 immunofluorescence, high-content cytometry, 24 h; Potency, µM (series often up to 76.6 µM), most hits filed as activators; 410,000 tested, 0.2% active; AID 624263, 2012; active means well fitted activation curve with a large enough effect; inconclusive means small, poorly fitted or top-dose-only effect; cell line not stated here; further: nearly all actives have a fitted effect of over 65% in size
#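 Compound titrations (5 concentrations, 24 h) on a stable cell line; DMSO and CCCP controls. Endpoint: fixed-cell PINK1 immunofluorescence with mitochondrial, cell and nuclear markers, scanned by microplate cytometer.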
# A number is an active result; – = inactive; ? = inconclusive; · = not tested or not shown; [ ] = dose if it differs, or a comment. Rows were chosen to be rich in hits. Some 6.7% of all compounds tested hit in one or more screens of this group. Unless noted, the call rests on the fitted dose curve; in most records, active means well fitted curve in the direction sought with a large enough effect; inconclusive means small, poorly fitted or top-dose-only effect, or another doubt; inactive means no such curve, though single readings can be large; an effect the other way counts as inactive or inconclusive.
SMILES,SW480 rereplic,KB-V1 MDR tox,MCF10A rerep,KB-3-1 tox,PINK1 expr mod
Cc1cc(NC(=O)NC(=O)c2ccccc2NC(=O)CN)ccc1Oc1ncc(Br)cn1,2.91µM,?,?,1.16µM,–
COc1ccccc1C(=O)Nc1ccc(S(=O)(=O)Nc2cnc3ccccc3n2)cc1,?,–,–,–,–
Cc1ccc(OCCN2CCC2(C)C(=O)NCc2ccc(C(F)(F)F)cc2)cc1 (configuration not stated),·,–,·,–,–
Cc1cnc(NC(=O)c2cc(S(=O)(=O)N(C)C)ccc2N2CCCC2)s1,?,?,6.5µM,21µM,–
CCc1nnc(NC(=O)c2nc(S(=O)(=O)Cc3cccc(C)c3)ncc2Cl)s1,5.8µM,?,?,20.6µM,–
CCN(CC)S(=O)(=O)c1ccc(N2CCN(c3cccc(OC)c3)CC2)c([N+](=O)[O-])c1,–,2.9µM,–,–,–
NS(=O)(=O)c1ccc(CCNC(=O)c2nc(SCc3ccccc3F)ncc2Cl)cc1,·,–,·,–,–
O=C(CCC(=O)N1CCN(S(=O)(=O)c2ccc(Cl)cc2)CC1)Nc1ccc2ccccc2c1,–,–,–,–,–
COc1ccc2c(CNCc3cccs3)c(C(=O)O)n(Cc3ccc(F)cc3)c2c1,·,–,·,16.4µM,–
CCOC(=O)c1c(NC(=O)CSc2cn(CCNC(=O)c3ccccc3OC)c3ccccc23)sc2c1CCCC2,·,?,·,?,–
CC(=O)c1c(O)cc2c3c1OC(C)(C)C1CCC(C)(CC31)O2 (configuration not stated),·,?,·,–,–
Cc1cccc(N2CCN(C(=O)c3ccc4[nH]c(C)c(C)c4c3)CC2)c1C,3.3µM,2.3µM,2.3µM,26µM,–
Cc1c(C(=O)N(C)Cc2nccs2)sc2ncnc(NCC3CCCO3)c12 (configuration not stated),·,·,·,·,–
CCc1ccc2nc3n[nH]c(N)c3cc2c1,–,11.6µM,–,?,–
CCc1ccc(CNC(=O)c2c(C)oc3ncn(CC(C)C)c(=O)c23)cc1,·,–,·,–,–
COc1ccc(-c2ccc3ncnc(NCc4cccs4)c3c2)cc1,·,–,·,?,·
COc1ccc(C(C)=O)cc1,·,–,·,–,·
CCCCNC(=O)c1nc(C2CCN(S(=O)(=O)c3ccccc3C(F)(F)F)CC2)oc1-c1cccc(C(F)(F)F)c1,·,–,·,–,–
O=C(Nc1ccc2nc3n(c(=O)c2c1)CCCC3)c1cccc([N+](=O)[O-])c1,–,?,–,–,–
CC(=O)Nc1ccc(Sc2ccc([N+](=O)[O-])o2)cc1,5.8µM,?,1.84µM,–,?
COc1ccccc1C(=O)NNC(=S)NC(=O)c1sc2ccccc2c1Cl,?,–,?,–,–
C[C@]12c3[nH]c4cc(-c5ccco5)ccc4c3CCN1C(=O)[C@@H](CC(=O)NCc1cccc(C(F)(F)F)c1)C[C@@H]2C(=O)N1CCCCC1,?,?,–,18.4µM,–
CC(C)c1c(C#N)c(N)nc(SCC(=O)c2cc3ccccc3oc2=O)c1C#N,?,?,15µM,?,?
Cc1cc(Cl)c(S(=O)(=O)N2CCSCC2)cc1OCC(=O)NC1CCCCC1,?,3.7µM,?,?,–
COc1ccc(S(=O)(=O)N2CCN(C(=O)NC3CCCCC3)CC2)cc1OC,–,16µM,–,–,–
SMILES,SW480 rereplic,KB-V1 MDR tox,MCF10A rerep,KB-3-1 tox,PINK1 expr mod
CC(C(=O)N=Nc1c(O)[nH]c2ccccc12)n1cnc2ccccc2c1=O (configuration not stated),?,18.4µM,?,–,–
O=C(N/N=C/C=C\c1ccco1)c1ccccn1,–[9.22 µM],–,?,–,–
COc1ccc(-c2nc3c(C#N)c[nH]n3c2NC2CCCCC2)cc1,·,–,·,–,–
Cn1c(NCC2CCCCC2)nc2cc(-c3ccsc3)sc2c1=O,·,–,·,18µM,–
COC(=O)c1cc(-c2c(C)oc3cc(O)ccc3c2=O)c(C)o1,–,–,–,–,?
CCN1C(=O)/C(=C\c2nc3ccccc3c(=O)n2CC)c2ccccc21,–,–,–,–,–
Oc1cc(-c2cccs2)cc2c1OCCN(Cc1cn[nH]c1-c1ccc(Cl)cc1)C2,·,·,·,·,–
O=C(O)CN1CCN(CC(=O)O)CCN(CC(=O)O)CCN(CC(=O)O)CC1,–,–,–,–,–
CCOc1ccc2nc(/N=C/c3c(C)[nH]n(-c4ccc(C)cc4)c3=O)sc2c1,–,10µM,–,12µM,–
CCCCCC(O)(c1ccc(OC)cc1)C(CN1CCOCC1)c1ccccc1 (configuration not stated),?,13µM,16.4µM,?,–
Cc1ccc(S(=O)(=O)N2CCN(C(=O)CCC(=O)Nc3ccc(Br)c(C)c3)CC2)cc1,–,13µM,–,–,–
CCOC(=O)[C@]12CCCC=C1N(Cc1ccc3c(c1)OCO3)C(=O)[C@H](CC(=O)NCCc1ccccc1OC)C2,·,23.1µM,·,?,–
Cc1ccc(C(=O)/C=C/c2ccc3ncccc3c2)cc1,?,–,18.4µM,–,–
CC1CN(Cc2nc3c(c(=O)[nH]c(=O)n3C)n2CCCc2ccccc2)CC(C)O1 (configuration not stated),–,3.3µM,–,–,–
Cc1nc2cnc(Oc3ccccc3)nc2n(C2CC2)c1=O,·,·,·,·,–
COc1ccccc1N1CCN(C(=O)c2ccc3[nH]c4c(c3c2)CC(C)CC4)CC1 (configuration not stated),–,21µM,?,–,–
CN(C)c1ccc(/C=N/NC(N)=S)cc1[N+](=O)[O-],–,6.51µM,–,14.6µM,–
CC(C)(C)OC(=O)N1CC=C2C(C#N)=C(N)C(C#N)(C#N)C(c3cccs3)C2C1 (configuration not stated),–,9.2µM,?,–,–
CCOc1ccc(NC(=O)C(C)Sc2nc3ncccc3o2)cc1 (configuration not stated),·,–,·,–,–
CCc1nnc(NC(=O)CN2CCN(Cc3ccc(C)cc3)CC2)s1,?,–,0.92µM,–,–
CCn1ccnc1CNC(=O)c1ccc(OC2CCN(C(=O)COC)CC2)cc1,–,?,–,–,–
COc1ccc(C)cc1NC(=O)NC(C)c1ccncc1 (configuration not stated),–,–,–,–,–
CN1CCCN(C(=O)Cc2c(Cl)cccc2Cl)c2nc3ccccc3nc21,16µM,–,?,–,–
Cc1ccc(Cl)cc1NC(=O)C1CCCN(S(=O)(=O)c2c(C)noc2/C=C/N(C)C)C1 (configuration not stated),·,–,·,–,–
COc1ccc(-c2cc(NC(C)=O)c3ncc(-c4ccc(OC)c(OC)c4)n3c2)cc1OC,·,11.6µM,·,?,–
COc1cccc(-c2csc(N3CCN(C(=O)Nc4ccccc4Cl)CC3)n2)c1,–,–,–,–,–
CN(C)S(=O)(=O)N1CCC(Oc2ccc(C(=O)N3C[C@H]4CC[C@H]3C4)cc2)CC1,–,·,–,·,–
